Among the data in PubChem BioAssay (Tox21) are Potency, outcome and activity change, positive = activation values, retold here.

Unmarked numbers belong to inactive results. Inconclusive results are not listed. Calls of active or inactive are those of the source. Unless noted, the call rests on the fitted dose curve; in most records, active means well fitted curve in the direction sought with a large enough effect in the repeat runs; inconclusive means weak or mixed curves; inactive means no such curve, though single readings can be large; an effect the other way counts as inactive or inconclusive.

The nature of experiment [1]: qHTS assay to identify small molecule agonists of the constitutive androstane receptor (CAR) signaling pathway - cell viability counter screen (AID 1224836). Further: nearly all actives have a fitted effect of over 45% in size. Further: potency means the concentration at half of the fitted maximal effect. The method, boiled down: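 Counter screen multiplexed with the CAR reporter readout: HepG2 cells co-transfected with hCAR and the CYP2B6-2.2kb construct receive a 15-concentration compound series and 0.75 uM PK11195 (final), then CellTiter-Fluor fluorescence is read after 23 h.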
(In general: Quantitative high-throughput screening tests each substance at several concentrations.)

Experiment [2] can be described thus: qHTS assay to identify small molecule antagonists of the constitutive androstane receptor (CAR) signaling pathway - cell viability counter screen (AID 1224837). Further: nearly all actives have a fitted effect of over 45% in size. Further: potency means the concentration at half of the fitted maximal effect. The method, boiled down: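 To flag cytotoxic false antagonists, HepG2 hCAR/CYP2B6-2.2kb cells were treated 23 hr with 15-concentration compound series and 50 nM CITCO at 37 C/5% CO2; CellTiter-Fluor fluorescence was the measured end point.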

Experiment [3] concerns the target Nuclear receptor subfamily 1 group I member 3 (Homo sapiens) (UniProt Q14994). The experiment can be described thus: qHTS assay to identify small molecule antagonists of the constitutive androstane receptor (CAR) signaling pathway (AID 1224838).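 Further: HepG2 cells stably expressing hCAR with CYP2B6 luciferase reporter stimulated by CITCO; nearly all actives have a fitted effect of over 40% in size.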 Further: potency means the concentration at half of the fitted maximal effect. The method, boiled down: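 Human hepatoma HepG2 cells expressing hCAR and a CYP2B6 promoter (2.2 kb) luciferase construct; compound titration (15 points) with 50 nM CITCO final, 24 h at 37 C/5% CO2; luminescence via ONE-Glo after 30 min at room temperature.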

Experiment [4] is described as follows: qHTS assay to identify small molecule antagonists of the estrogen related receptor signaling pathway with the pleiotropic PPARgamma coactivator (PGC) from Tox21 10K library - cell viability counter screen (AID 1224840; active means well fitted cell-killing curve with a large enough effect in the repeat runs, not every such curve was filed as active; further: nearly all actives have a fitted effect of over 40% in size; further: potency means the concentration at half of the fitted maximal effect). The procedure, abridged: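 Seeded PGC/ERR cells (2,000/well, 6 h, 37 C/5% CO2) get compound by pin tool; 17.5 h incubation at 37 C; CellTiter-Fluor added, 30 min, fluorescence measured.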

Experiment [5] is described as follows: qHTS assay to identify small molecule antagonists of the estrogen related receptor signaling pathway with the pleiotropic PPARgamma coactivator (PGC) from Tox21 10K library (AID 1224841; call rule not given here; further: actives are mostly falling curves and most rising ones were filed inactive; nearly all actives have a fitted effect of over 50% in size; further: potency means the concentration at half of the fitted maximal effect). The method, boiled down: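 Test chemicals dissolved in DMSO were applied to pre-incubated (6 h) PGC/ERR cells at 2,000 cells/well for an 18 h, 37 C treatment; reporter luminescence was then read using One-Glo.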

Experiment [6] is described as follows: qHTS assay to identify small molecule agonists of the estrogen related receptor signaling pathway with the pleiotropic PPARgamma coactivator (PGC) from Tox21 10K library (AID 1224842). Further: nearly all actives have a fitted effect of over 15% in size. The procedure, abridged:
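PGC/ERR reporter cells (NTP line) were seeded 2,000 per well, rested 6 h at 37 C/5% CO2, then pin-dosed with compounds in DMSO for 18 h at 37 C; luciferase read by One-Glo luminescence after 30 min at room temperature.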

Experiment [7] has as its target Thyrotropin receptor (Homo sapiens) (UniProt P16473). The experiment can be described thus: qHTS assay to identify small molecule agonists of the thyroid stimulating hormone receptor (TSHR) signaling pathway (AID 1224843; calls by dose curve; further: nearly all actives have a fitted effect of over 45% in size; further: potency means the concentration at half of the fitted maximal effect). The procedure, abridged:
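Using 15 concentrations per compound in triplicate, cAMP production was monitored in TSHR-HEK293 cells after 30 min compound incubation at RT; HTRF reagents followed, with fluorescence intensity recorded after 1 h.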

The nature of experiment [8]: qHTS assay to identify small molecule agonists of the hypoxia (HIF-1) signaling pathway - cell viability counter screen (AID 1224844; calls by dose curve; further: nearly all actives have a fitted effect of over 50% in size; further: potency means the concentration at half of the fitted maximal effect). The method, boiled down: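 HRE-bla ME-180; 0.5% dFBS; cpd 17 h, 37C, 5% CO2; CellTiter-Glo lum., 30 min RT, post-FRET read, same wells.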
Experiment [9] can be described thus: qHTS assay to identify small molecule agonists of the hypoxia (HIF-1) signaling pathway (AID 1224846; active means well fitted activation curve with a large enough effect in the signal ratio in the repeat runs, not every such curve was filed as active; the % refers to the signal ratio). The procedure, abridged: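 Reporter induction in HRE-bla ME-180 cells is taken as agonism: cells sit 5 hrs after plating, receive compounds or DMSO only, incubate 17 hrs at 37C under 5% CO2, and are loaded with CCF4-AM for beta-lactamase FRET measurement.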

Experiment [10] can be described thus: qHTS assay to identify small molecule agonists of H2AX - cell viability counter screen (AID 1224847; calls by dose curve; further: nearly all actives have a fitted effect of over 30% in size; further: potency means the concentration at half of the fitted maximal effect). The procedure, abridged:
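We seed wild-type CHO-K1 cells overnight, treat them for 3 hr at 37C with compounds in 15-concentration series, and quantify remaining viability by CellTiter-Glo luminescence.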

Experiment [11] can be described thus: qHTS assay to identify small molecule antagonists of the estrogen related receptor (ERR) signaling pathway from Tox21 library (AID 1224848). Further: nearly all actives have a fitted effect of over 50% in size. Further: potency means the concentration at half of the fitted maximal effect. The procedure, abridged: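 Tox21 10K compounds in DMSO tested for ERR pathway antagonism in NTP's ERR cell line; 18 h, 37 C exposure; ONE-Glo luminescence.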
The nature of experiment [12]: qHTS assay to identify small molecule agonists of the estrogen related receptor (ERR) signaling pathway from Tox21 library (AID 1224849; calls by dose curve; further: nearly all actives have a fitted effect of over 15% in size). To be noted: ERR reporter cell line, ONE-Glo luciferase, 18 h; at 92.4 µM (top of the series) unless noted. The procedure, abridged: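 Tox21 compounds tested for ERR agonism in an NTP reporter cell line: 18 h treatment at 37 C, then ONE-Glo luminescence.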

Experiment [13] can be described thus: qHTS RealTime-Glo MT Cell Viability Assay in HepG2 cells - 24 hour (AID 1224867). Further: nearly all actives have a fitted effect of over 50% in size. Further: potency means the concentration at half of the fitted maximal effect. The procedure, abridged:
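HepG2 cells were seeded at 600 cells/well together with NanoLuc luciferase and a cell-permeant prosubstrate, preincubated 5 h at 37 C/5% CO2, then pin-dosed with compounds in DMSO. Nonlytic luminescence from viable cells was read at each time point.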

Experiment [14] can be described thus: qHTS RealTime-Glo MT Cell Viability Assay in HEK293 cells - 32 hour (AID 1224868). Further: nearly all actives have a fitted effect of over 50% in size. Further: potency means the concentration at half of the fitted maximal effect. The procedure, abridged:
(§1)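 HEK293 cells were seeded at 600 cells/well together with NanoLuc luciferase and cell-permeant prosubstrate, preincubated 5 h at 37 C/5% CO2, then given compound in DMSO by pintool. Luminescence from viable-cell prosubstrate reduction was read repeatedly over 40 h.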

The nature of experiment [15]: A CellTox Green Cytotoxicity Assay to monitor cytotoxicity in HEK293 cells - 0 hour (AID 1224869). Further: nearly all actives have a fitted effect of over 50% in size. The method, boiled down: (§2)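 Tox21 screen in HEK293: membrane-impermeant cyanine dye fluoresces on binding dead-cell DNA; compound pinned 5 h post-seeding, plates held at 37 C, signal read repeatedly through 40 h.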
A short description of experiment [16]: A CellTox Green Cytotoxicity Assay to monitor cytotoxicity in HEK293 cells - 40 hour (AID 1224871). Further: nearly all actives have a fitted effect of over 45% in size. Further: potency means the concentration at half of the fitted maximal effect. The method, boiled down:
as §2

The nature of experiment [17]: qHTS RealTime-Glo MT Cell Viability Assay in HEK293 cells - 16 hour (AID 1224872). Further: nearly all actives have a fitted effect of over 50% in size. Further: potency means the concentration at half of the fitted maximal effect. The method, boiled down: as §1
Experiment [18] can be described thus: qHTS assay to identify small molecule agonists of H2AX (AID 1224845; active means well fitted activation curve with a large enough effect in the signal ratio in the repeat runs, not every such curve was filed as active; the % refers to the signal ratio). The procedure, abridged: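 Wild-type CHO-K1 cells plated overnight, then exposed 3 hr at 37C to compounds at 15 concentrations (0.76% DMSO). Lysed, then HTRF anti-pH2AX(S139)-cryptate/anti-H2AX-d2 detection after 24 hr at room temperature; emissions 665 and 620 nm.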
The nature of experiment [19]: qHTS RealTime-Glo MT Cell Viability Assay in HepG2 cells - 40 hour (AID 1224870). Further: nearly all actives have a fitted effect of over 50% in size. Further: potency means the concentration at half of the fitted maximal effect. The procedure, abridged: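 HepG2 cells mixed with RealTime-Glo MT reagents (NanoLuc plus cell-permeant prosubstrate) were seeded at 600 cells/well, incubated 5 h at 37 C/5% CO2, then pinned with compounds in DMSO; nonlytic luminescence tracked viability during 40 h treatment.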
The target of experiment [20] is Nuclear receptor subfamily 1 group I member 3 (Homo sapiens) (UniProt Q14994). The experiment can be described thus: qHTS assay to identify small molecule agonists of the constitutive androstane receptor (CAR) signaling pathway (AID 1224839). Further: nearly all actives have a fitted effect of over 15% in size. The method, boiled down:
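A 15-concentration quantitative screen uses HepG2 cells co-transfected stably with human CAR and CYP2B6-2.2kb reporter. Treatment lasts 24 h with 0.75 uM PK11195 final present; ONE-Glo luminescence is the signal.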
On the % scale 0 is the no-effect control and ±100 the full control effect.

Chain of Nuclear receptor subfamily 1 group I member 3 (Homo sapiens) (Q14994 whole entry, looked up): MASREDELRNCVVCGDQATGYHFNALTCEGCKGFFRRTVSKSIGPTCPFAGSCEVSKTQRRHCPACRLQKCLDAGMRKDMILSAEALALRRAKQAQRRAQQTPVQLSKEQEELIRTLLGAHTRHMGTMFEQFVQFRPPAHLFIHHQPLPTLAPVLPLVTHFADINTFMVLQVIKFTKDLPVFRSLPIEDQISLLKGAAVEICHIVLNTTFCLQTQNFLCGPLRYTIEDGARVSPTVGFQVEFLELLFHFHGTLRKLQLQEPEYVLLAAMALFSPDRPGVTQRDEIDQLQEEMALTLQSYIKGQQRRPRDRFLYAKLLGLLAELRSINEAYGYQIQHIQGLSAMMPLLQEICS
Chain of Thyrotropin receptor (Homo sapiens) (P16473 whole entry, looked up): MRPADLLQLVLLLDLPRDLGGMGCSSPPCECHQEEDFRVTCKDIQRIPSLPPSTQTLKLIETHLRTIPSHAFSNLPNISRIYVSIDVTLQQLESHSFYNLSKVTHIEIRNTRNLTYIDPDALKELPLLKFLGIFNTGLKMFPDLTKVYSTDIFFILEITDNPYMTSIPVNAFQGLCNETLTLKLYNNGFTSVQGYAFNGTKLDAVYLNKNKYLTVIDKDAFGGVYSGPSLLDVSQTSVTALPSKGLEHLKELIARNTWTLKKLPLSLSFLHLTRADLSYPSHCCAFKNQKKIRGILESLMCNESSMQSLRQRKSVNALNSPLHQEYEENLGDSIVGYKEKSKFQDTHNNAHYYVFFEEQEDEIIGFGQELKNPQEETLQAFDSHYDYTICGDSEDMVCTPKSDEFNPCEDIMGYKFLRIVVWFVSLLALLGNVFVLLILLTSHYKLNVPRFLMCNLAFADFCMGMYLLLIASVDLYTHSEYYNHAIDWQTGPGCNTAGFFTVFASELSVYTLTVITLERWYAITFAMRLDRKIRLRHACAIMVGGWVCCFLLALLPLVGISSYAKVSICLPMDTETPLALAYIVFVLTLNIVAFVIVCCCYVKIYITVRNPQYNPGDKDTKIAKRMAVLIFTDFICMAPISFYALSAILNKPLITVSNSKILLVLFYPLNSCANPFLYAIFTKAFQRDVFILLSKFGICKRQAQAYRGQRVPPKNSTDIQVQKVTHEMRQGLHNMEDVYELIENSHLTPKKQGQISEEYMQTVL

Turning to `CC1=CCC(=O)O1`, the Potency result in [1], in [2], in experiment [3], in experiment [4], in [5] and in experiment [6] was “inactive” in each case. In addition, the Potency entry in [7], in experiment [8], in [10], in [11], in experiment [13] and in experiment [14] was “inactive” each time. In addition, the Potency result in experiment [15], in experiment [16] and in [17] was “inactive” in each case. Also, the outcome in experiment [9] was inactive. Further, the activity change, positive = activation in experiment [12] was 8.22%.

As for `CC(C)OC(=O)c1cc(C(=O)OC(C)C)cc([N+](=O)[O-])c1`, the Potency entry in experiment [1], in experiment [2], in experiment [3], in [4], in experiment [5] and in experiment [8] was “inactive” throughout. The Potency result in [18], in [11], in [13], in experiment [15] and in experiment [19] was “inactive” each time. For the same molecule, the Potency in experiment [7] was 22.2 µM (active). For the same molecule, the activity change, positive = activation in [12] is -0.42%.

With `CCCN(CCc1cccs1)[C@H]1CCc2c(O)cccc2C1`, the Potency entry in experiment [1], in experiment [2], in experiment [3], in experiment [4], in experiment [5] and in experiment [6] was “inactive” in each case. Besides, the Potency result in [8], in [18], in experiment [13], in experiment [15] and in [19] was “inactive” each time. Besides, the Potency in [7] was 29.8 µM (active); in experiment [14] it was 19 µM (active); in [16], 23.9 µM (active); in experiment [17], 15.1 µM (active). Also, the activity change, positive = activation in [12] was -19.8% [at 42.5 µM].

As for `O=C(c1ccccc1)c1cc(Cl)ccc1O`, the Potency entry in experiment [1], in experiment [2], in [3], in experiment [4], in [5] and in [6] was “inactive” each time. The Potency result in experiment [8], in [11], in experiment [13], in experiment [15] and in experiment [19] was “inactive” each time. Further, the result in experiment [9] was inactive. Also, in experiment [12], the activity change, positive = activation is -10.3%.

On to `NC(=O)C(=O)N/N=C/c1ccc([N+](=O)[O-])o1`, for which the Potency result in experiment [1], in experiment [2], in experiment [3], in experiment [20], in experiment [4] and in [8] was “inactive” throughout. The Potency entry in experiment [13], in [14], in [15], in experiment [19], in experiment [16] and in experiment [17] was “inactive” in each case.

For `O=C1C=CC(=O)N1c1ccccc1`, the Potency is 54.5 µM (active) in experiment [1]; 27.3 µM (active) in [2]; 27.3 µM (active) in experiment [3]; 30.6 µM (active) in experiment [4]; 54.5 µM (active) in [5]; 21.9 µM (active) in experiment [8]. The Potency is 45 µM (active) in [10]; 54.5 µM (active) in [11]; 13.8 µM (active) in experiment [13]; 11 µM (active) in [14]; 11 µM (active) in experiment [19]; 11 µM (active) in [16]. In experiment [17], the Potency is 15.5 µM (active). The Potency entry in experiment [6] and in experiment [15] was “inactive” each time. For the same molecule, the activity change, positive = activation in [12] was -78.1%.

Consider `CCCCCCCOC(=O)c1ccccc1C(=O)OCCCCCCC`, for which the Potency result in [1], in experiment [2], in experiment [3], in experiment [4], in experiment [5] and in experiment [6] was “inactive” in each case. In addition, the Potency entry in experiment [7], in experiment [8], in [18], in [10], in [11] and in experiment [13] was “inactive” each time. Moreover, the Potency entry in experiment [14], in experiment [19], in experiment [16] and in experiment [17] was “inactive” in each case. In experiment [9], the result was inactive. Further, the activity change, positive = activation in [12] is 1.61%.

Consider `CCOC(OCC)C(=O)c1ccccc1`, for which the Potency result in [1], in experiment [2], in experiment [3], in experiment [4], in [5] and in [6] was “inactive” each time. Besides, the Potency entry in experiment [8], in experiment [18], in experiment [10], in experiment [11], in [13] and in experiment [14] was “inactive” each time. Besides, the Potency entry in [15], in [19], in experiment [16] and in experiment [17] was “inactive” throughout. Moreover, in experiment [9], the outcome was inactive. Further, the activity change, positive = activation in experiment [12] is 1.64%.
